Experimental findings from PubChem BioAssay (NCI) are described below.

Among the test systems are HCT-15 colon; HT29 colon; SNB-75 CNS; SNB-19 CNS; U251 CNS; PC-3 prostate; SK-MEL-5 melanoma; UACC-62 melanoma; LOX IMVI melanoma; SK-MEL-28 melanoma; SK-MEL-2 melanoma; EKVX NSCLC; SN12C renal; UO-31 renal; TK-10 renal; ACHN renal; CAKI-1 renal; A498 renal; CCRF-CEM leukemia; MOLT-4 leukemia.
What all share (assay): NCI-60 one-dose screen, 48 h (100 = growth as untreated, 0 = no growth, -100 = all killed)
Holding throughout (conditions): 10 µM unless noted

This is part of a sample that, as a whole, favours compounds with a hit. Of some 83,000 tested, about 20% had one in any assay.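 48-hour exposure, single concentration, 96-well plates; percent growth endpoint where 0 means no net growth. Active: below 10.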 Values without a mark were called inactive. Activity calls are given as the source filed them.

Consider `CCN(CC)c1ccc2c(c1)Oc1nc(N)c(C#N)c(N)c1C2Sc1ccc(C)cc1` (stereo not given), for which the growth in the assay with HCT-15 colon is -83.8% (active); in the assay on HT29 colon, -23.5% (active); with SNB-75 CNS, -82.3% (active); with SNB-19 CNS it was -97.4% (active); in the assay on U251 CNS, -78.5% (active); in the assay on PC-3 prostate it was -88.5% (active). Besides, the growth with SK-MEL-5 melanoma is -96.4% (active); in the assay with UACC-62 melanoma, -88.5% (active); in the assay on LOX IMVI melanoma it was -92.2% (active); with SK-MEL-28 melanoma, -94.5% (active); with SK-MEL-2 melanoma it was -83.2% (active); with EKVX NSCLC, -97.2% (active). Further, the growth in the assay with SN12C renal was -69.7% (active); with UO-31 renal, -99.7% (active); in the assay with TK-10 renal, -90.6% (active); in the assay with ACHN renal, -98.8% (active); with CAKI-1 renal, -97.9% (active); with A498 renal it was -85.2% (active). Further, the growth with CCRF-CEM leukemia is -19.7% (active); in the assay on MOLT-4 leukemia, -14.2% (active).

On to `C#C[C@]1(O)CC[C@H]2[C@@H]3CC=C4c5sc(-c6ccc7c(c6)OCO7)nc5CC[C@]4(C)[C@H]3CC[C@@]21C`, for which the growth in the assay on HCT-15 colon was 10.5%; with HT29 colon, 8.04% (active); in the assay on SNB-75 CNS, -3.43% (active); in the assay on SNB-19 CNS, 15.5%; with U251 CNS it was -24.5% (active); with PC-3 prostate it was -23.7% (active). Also, the growth in the assay on SK-MEL-5 melanoma was 50.5%; with UACC-62 melanoma it was -35.5% (active); in the assay on LOX IMVI melanoma, -40.1% (active); in the assay with SK-MEL-28 melanoma it was -39.7% (active); with SK-MEL-2 melanoma, 28.9%; in the assay with EKVX NSCLC, 34.5%. Further, the growth was 22.3% in the assay on SN12C renal; 51.9% in the assay on UO-31 renal; 13.3% with TK-10 renal; 13% with ACHN renal; 44.4% in the assay on CAKI-1 renal; 48.8% with A498 renal. The growth in the assay with CCRF-CEM leukemia is 30.6%; in the assay with MOLT-4 leukemia, 8.06% (active).

For `CN(C)CCCOc1ccc2c(c1)CN(C(=O)c1cc(C(=O)N3Cc4cccc(F)c4C3)ccc1O)C2`, the growth in the assay with HCT-15 colon was 88.5%; in the assay on HT29 colon, 106%; with SNB-75 CNS, 95%; in the assay on SNB-19 CNS, 101%; with U251 CNS, 98.4%; with PC-3 prostate it was 102%. The growth in the assay on SK-MEL-5 melanoma was 98.2%; in the assay on UACC-62 melanoma, 96.3%; with LOX IMVI melanoma it was 91.8%; in the assay on SK-MEL-28 melanoma, 104%; in the assay with SK-MEL-2 melanoma it was 117%; with EKVX NSCLC, 103%. Besides, the growth is 99.4% with SN12C renal; 95.3% in the assay on UO-31 renal; 122% in the assay on TK-10 renal; 106% with ACHN renal; 95.8% in the assay on CAKI-1 renal; 97.1% in the assay on A498 renal. Also, the growth was 98.1% with CCRF-CEM leukemia and 97.5% with MOLT-4 leukemia.

Turning to `CS(=O)(=O)Nc1cc(-c2ccc3ncc(C#N)c(NCc4cccc(F)c4)c3c2)cnc1Cl`, the growth is 5.75% (active) with HCT-15 colon; 9.57% (active) with HT29 colon; 45.7% in the assay with SNB-75 CNS; 11.9% in the assay with SNB-19 CNS; 10.3% with U251 CNS; 4.17% (active) in the assay on PC-3 prostate. The growth with SK-MEL-5 melanoma was -96.6% (active); in the assay with UACC-62 melanoma, -20.2% (active); in the assay on LOX IMVI melanoma, -55% (active); with SK-MEL-28 melanoma it was 4.56% (active); in the assay with SK-MEL-2 melanoma, -63.4% (active); with EKVX NSCLC, -7.05% (active). The growth with SN12C renal is 15.4%; in the assay on UO-31 renal, 2.87% (active); in the assay with TK-10 renal it was -11% (active); in the assay with ACHN renal, 10.1%; with CAKI-1 renal it was 4.52% (active); with A498 renal, -48.9% (active). The growth in the assay on CCRF-CEM leukemia was 15.1%; in the assay with MOLT-4 leukemia, -10.6% (active).

Turning to `COc1cc(-c2ccc3ncnc(NCc4ccccc4)c3c2)cnc1OC`, the growth with HCT-15 colon was 68.2%; in the assay with HT29 colon, 64.5%; in the assay with SNB-75 CNS, -17.8% (active); in the assay with SNB-19 CNS, 74.4%; in the assay with U251 CNS, 81.7%; with PC-3 prostate it was 31.7%. Further, the growth is 70.8% in the assay on SK-MEL-5 melanoma; 47.1% with UACC-62 melanoma; 41.2% in the assay with LOX IMVI melanoma; 63.2% in the assay with SK-MEL-28 melanoma; 76.5% in the assay on SK-MEL-2 melanoma; 6.53% (active) with EKVX NSCLC. The growth in the assay on SN12C renal was 27.2%; with UO-31 renal, 17.7%; in the assay with TK-10 renal it was -11.7% (active); in the assay on ACHN renal it was 19.9%; in the assay on CAKI-1 renal, 6.95% (active); in the assay with A498 renal it was -48.8% (active). The values for the growth in the assay with CCRF-CEM leukemia and in the assay with MOLT-4 leukemia were 54.8% and 32.1%, respectively.

Regarding `O=S(=O)(NCCNc1nccc(-n2cnc3ccccc32)n1)c1ccc(C(F)(F)F)cc1`, the growth was 60.7% in the assay on HCT-15 colon; 68% with HT29 colon; 46.8% in the assay on SNB-75 CNS; 69.8% in the assay on SNB-19 CNS; 69.6% in the assay on U251 CNS; 45.5% in the assay on PC-3 prostate. The growth is 8.48% (active) in the assay with SK-MEL-5 melanoma; 42.4% with UACC-62 melanoma; 57.4% with LOX IMVI melanoma; 77.2% with SK-MEL-28 melanoma; 67.8% in the assay with SK-MEL-2 melanoma; 34.7% with EKVX NSCLC. Besides, the growth in the assay on SN12C renal is 72.5%; with UO-31 renal it was 39.9%; in the assay on TK-10 renal it was 63.4%; in the assay on ACHN renal it was 60.8%; with CAKI-1 renal, 43.1%; in the assay with A498 renal, 56.6%. Also, the growth in the assay on CCRF-CEM leukemia was 57.6%; with MOLT-4 leukemia it was 45.2%.

`Fc1ccc(-c2cc3nc(C(Cl)Cl)nc(-c4ccco4)n3n2)cc1`: the growth in the assay with HCT-15 colon is 4.34% (active); in the assay with HT29 colon it was -13.4% (active); in the assay on SNB-75 CNS, 55.7%; with SNB-19 CNS it was 0.644% (active); with U251 CNS, -9.36% (active); in the assay with PC-3 prostate, -19.2% (active). Moreover, the growth in the assay on SK-MEL-5 melanoma is 95.9%; in the assay with UACC-62 melanoma, 17.2%; in the assay on LOX IMVI melanoma it was 93.5%; in the assay with SK-MEL-28 melanoma, -24.5% (active); in the assay on SK-MEL-2 melanoma, 55.1%; with EKVX NSCLC, -8.73% (active). Also, the growth in the assay on SN12C renal is 59.1%; with UO-31 renal, -14.5% (active); in the assay with TK-10 renal it was -11.7% (active); with ACHN renal, -35.3% (active); in the assay with CAKI-1 renal, -23.7% (active); in the assay with A498 renal, -38.6% (active). For the same compound, the results for the growth in the assay with CCRF-CEM leukemia and with MOLT-4 leukemia were 85.2% and 59.7%, respectively.
